# From PubChem BioAssay
# Calls of active or inactive are those of the source. Unless noted, no rule for the calls is given here.
# What was measured:
# [1] = compounds binding Alexa647 anti-His antibody – biochemical, small-molecule microarray, 635 nm fluorescence, artefact control for SMM control protein annotation, primary screen (AID 1128); settings: higher = more signal;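 also: score merges feature fluorescence with signal-to-noise for each printed compound spot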
# [2] = tested on: Human papillomavirus type 1a E7 protein (residues 1-88); experiment: HPV1a E7 small-molecule binders, primary screen, biochemical, small-molecule microarray, residues 1-88, 635 nm (AID 1129); settings: small-molecule microarray binding, fluorescence 635 nm; higher = more signal
# [3] = biological target: Focal adhesion kinase 1 (Homo sapiens) (UniProt Q05397); experiment: PTK2 protein binding on printed compound slides – biochemical, small-molecule microarray, 635/667 nm fluorescence, BSA, DTT, primary screen (AID 1130); settings: 635 nm fluorescence, higher = more signal;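 also: composite of spot emission at 667 nm and signal to noise over triplicate slides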
# [4] = tested on: Fibrinogen (Alexa647-labelled); experiment: Alexa647-fibrinogen binding to printed small molecules – biochemical, small-molecule microarray, 635/667 nm fluorescence, artefact control for SMM control-protein annotation, profiling panel (AID 1131); settings: fibrinogen-A647 binding fluorescence, higher = more signal;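 also: z-score merges 667 nm fluorescence with per-spot signal-to-noise over triplicate slides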
# [5] = biological target: Follistatin (Homo sapiens) (UniProt P19883); experiment: FST protein binding to printed compounds – biochemical, small-molecule microarray, 635/667 nm fluorescence, primary screen (AID 1132); settings: 635 nm fluorescence, higher = more signal
# [6] = biological target: Fibroblast growth factor 2 (Homo sapiens) (UniProt P09038); experiment: basic fibroblast growth factor binding to printed compounds – biochemical, small-molecule microarray, 635/667 nm fluorescence, primary screen (AID 1133); settings: FGF2, fluorescence 635/667, higher = more signal
# [7] = JC-1 mitochondrial potential readout, lung cancer cells – cell-based, A549, JC-1 fluorescence, basal, 24 h, 100 nL, profiling panel (AID 1138); settings: higher = more signal;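 also: A549 lung adenocarcinoma cells under basal conditions with no added stimulus; test concentration not given here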
# Lefty1 = Lefty1 protein binding to printed compounds – biochemical, small-molecule microarray, 635/667 nm fluorescence, primary screen (AID 1139); settings: fluorescence 635/667, higher = more signal
# [8] = tested on: wheat germ agglutinin (Triticum aestivum), Alexa647-labelled; experiment: Alexa647-WGA lectin binding to printed small molecules – biochemical, small-molecule microarray, 635/667 nm fluorescence, artefact control for SMM control-protein annotation, profiling panel (AID 1140); settings: WGA-A647 binding, 635 nm fluorescence, higher = more signal;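 also: score merges 667 nm feature emission with signal to noise over triplicate slides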
# [9] = biological target: Luciferin 4-monooxygenase (Photinus pyralis) (UniProt P08659); experiment: inhibition of purified Photinus pyralis luciferase – biochemical, luminescence, purified enzyme, 2006 set, primary screen (AID 1141); settings: purified firefly luciferase, SteadyGlo luminescence, 30 min; higher = more signal, called active from +8 up or from −8 down;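 also: cell-free assay with purified firefly luciferase at 100 ng per well in PBS; test concentration not given here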
# [10] = tested on: Wnt5a (protein binding on small-molecule microarray); experiment: small molecules binding Wnt5a protein – biophysical, small-molecule microarray, 635/667 nm fluorescence, primary screen (AID 1142); settings: 635 nm fluorescence, higher = more signal;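 also: fluorescence read at 667 nm with signal to noise per printed feature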
# [11] = ATP-based viability of Huh7 replicon cells – cell-based, CellTiter-Glo luminescence, basal, 48 h, cytotoxicity control for HCV replication inhibitor project, primary screen (AID 1143); settings: higher = more signal, called active from +8 up or from −8 down;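 also: Huh7 hepatoma cells carrying a hepatitis C replication reporter with no stimulus; test concentration not given here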
# [12] = Pseudomonas biofilm growth suppression – PAO1 strain, BacTiter-Glo luminescence, LB-PBS, primary screen (AID 1144); settings: P. aeruginosa PAO1 biofilm, 12 h, higher = more signal
# [13] = basal CRE-LacZ reporter activity in PC12 – cell-based, unstimulated, primary screen (AID 1145); settings: no forskolin, luminescence, 4.5 h, higher = more signal, called active from +8 up or from −8 down
# [14] = forskolin-driven CRE-LacZ activity in PC12 – cell-based, CRE-LacZ reporter, forskolin-stimulated, primary screen (AID 1146); settings: luminescence, 4.5 h, higher = more signal, called active from +8 up or from −8 down;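 also: PC12 cells with 6xCRE LacZ reporter stimulated by forskolin 10 µM; beta-galactosidase reporter signal reflecting CREB driven transcription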
# [15] = biological target: Streptavidin (Streptomyces avidinii) (UniProt P22629); experiment: compounds binding control protein streptavidin – biophysical, small-molecule microarray, 635/667 nm fluorescence, artefact control for SMM compound annotation, primary screen (AID 1147); settings: higher = more signal;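 also: signal reflects streptavidin binding to arrayed compounds as a control protein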
# [16] = probe aInhba binding on compound microarray – biochemical, small-molecule microarray, 635/667 nm fluorescence, primary screen (AID 1148); settings: higher = more signal;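 also: score merges 667nm spot fluorescence with signal-to-noise for antibody binding to printed compounds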
# Torsin-1A (Homo sapiens) [17] = biological target: Torsin-1A (Homo sapiens) (UniProt O14656); experiment: TOR1A wild-type binding on microarray – cell lysate, small-molecule microarray, lysate, 635/667 nm, primary screen (AID 1149); settings: COS7 hTOR1A-WT lysate, 635 nm fluorescence, higher = more signal
# Torsin-1A (Homo sapiens) [18] = biological target: Torsin-1A (Homo sapiens) (UniProt O14656); experiment: torsin A mutant lysate binding on microarrays – cell lysate, small-molecule microarray, COS7 lysate, 635/667 nm fluorescence, primary screen (AID 1150); settings: COS7 hTOR1A mutant lysate, 635 nm fluorescence, higher = more signal;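 also: score pools 667 nm emission and signal to noise measuring lysate protein binding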
# [19] = tested on: Sonic hedgehog protein (Shh); experiment: Sonic hedgehog microarray binding compounds – biochemical, small-molecule microarray, 635/667 nm fluorescence, primary screen (AID 1151); settings: 635 nm fluorescence, higher = more signal;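 also: Shh protein binding to compounds spotted on small-molecule microarray slides; score combines spot fluorescence intensity with signal-to-noise across triplicate slides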
# Sequence of Fibroblast growth factor 2 (Homo sapiens) (P09038 whole entry, looked up): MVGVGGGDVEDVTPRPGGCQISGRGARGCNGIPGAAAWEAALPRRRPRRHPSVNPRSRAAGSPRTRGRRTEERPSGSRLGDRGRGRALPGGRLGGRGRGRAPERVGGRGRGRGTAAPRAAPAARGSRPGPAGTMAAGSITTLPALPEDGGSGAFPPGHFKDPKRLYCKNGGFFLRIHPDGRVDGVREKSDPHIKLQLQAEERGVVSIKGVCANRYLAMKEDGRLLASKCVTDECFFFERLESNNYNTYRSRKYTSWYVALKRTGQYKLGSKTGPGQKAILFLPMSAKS
# Sequence of Torsin-1A (Homo sapiens) (O14656 whole entry, looked up): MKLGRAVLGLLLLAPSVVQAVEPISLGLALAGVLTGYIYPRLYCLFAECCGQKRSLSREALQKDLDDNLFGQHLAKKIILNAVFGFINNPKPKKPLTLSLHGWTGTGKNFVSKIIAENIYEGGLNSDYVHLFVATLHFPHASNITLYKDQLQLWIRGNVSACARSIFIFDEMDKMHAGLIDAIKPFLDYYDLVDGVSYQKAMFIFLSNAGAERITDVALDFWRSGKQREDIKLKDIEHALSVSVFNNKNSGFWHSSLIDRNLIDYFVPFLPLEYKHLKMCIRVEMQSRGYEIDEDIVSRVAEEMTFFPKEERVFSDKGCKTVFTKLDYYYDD
# Sequence of Focal adhesion kinase 1 (Homo sapiens) (Q05397 whole entry, looked up): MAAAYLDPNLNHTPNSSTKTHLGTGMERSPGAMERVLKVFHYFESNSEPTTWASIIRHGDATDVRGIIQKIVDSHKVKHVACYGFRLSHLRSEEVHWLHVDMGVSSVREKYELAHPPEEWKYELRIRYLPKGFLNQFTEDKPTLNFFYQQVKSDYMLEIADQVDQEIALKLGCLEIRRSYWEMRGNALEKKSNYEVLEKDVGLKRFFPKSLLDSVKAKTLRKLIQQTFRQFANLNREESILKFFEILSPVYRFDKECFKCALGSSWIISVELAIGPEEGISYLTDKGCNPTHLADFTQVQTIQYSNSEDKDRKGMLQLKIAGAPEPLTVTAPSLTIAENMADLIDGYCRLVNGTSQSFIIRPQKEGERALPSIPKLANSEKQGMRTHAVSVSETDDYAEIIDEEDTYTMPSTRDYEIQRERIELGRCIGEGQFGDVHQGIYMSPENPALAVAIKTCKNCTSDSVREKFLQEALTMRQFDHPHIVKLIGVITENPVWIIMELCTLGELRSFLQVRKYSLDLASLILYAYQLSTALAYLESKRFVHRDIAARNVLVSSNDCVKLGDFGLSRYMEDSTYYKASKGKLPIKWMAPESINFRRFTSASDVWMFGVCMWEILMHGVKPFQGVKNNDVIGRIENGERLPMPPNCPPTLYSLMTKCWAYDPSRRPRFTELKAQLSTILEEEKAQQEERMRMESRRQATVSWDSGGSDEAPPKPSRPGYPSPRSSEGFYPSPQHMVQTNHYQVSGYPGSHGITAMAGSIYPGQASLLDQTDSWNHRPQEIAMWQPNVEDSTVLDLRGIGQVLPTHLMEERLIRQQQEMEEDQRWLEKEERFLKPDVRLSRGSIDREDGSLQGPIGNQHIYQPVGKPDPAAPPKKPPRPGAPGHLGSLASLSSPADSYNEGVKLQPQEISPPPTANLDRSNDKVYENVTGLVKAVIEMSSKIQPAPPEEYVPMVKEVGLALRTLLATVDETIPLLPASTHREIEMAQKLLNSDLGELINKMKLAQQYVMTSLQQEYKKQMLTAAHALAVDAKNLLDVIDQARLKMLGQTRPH
# Sequence of Luciferin 4-monooxygenase (Photinus pyralis) (P08659 whole entry, looked up): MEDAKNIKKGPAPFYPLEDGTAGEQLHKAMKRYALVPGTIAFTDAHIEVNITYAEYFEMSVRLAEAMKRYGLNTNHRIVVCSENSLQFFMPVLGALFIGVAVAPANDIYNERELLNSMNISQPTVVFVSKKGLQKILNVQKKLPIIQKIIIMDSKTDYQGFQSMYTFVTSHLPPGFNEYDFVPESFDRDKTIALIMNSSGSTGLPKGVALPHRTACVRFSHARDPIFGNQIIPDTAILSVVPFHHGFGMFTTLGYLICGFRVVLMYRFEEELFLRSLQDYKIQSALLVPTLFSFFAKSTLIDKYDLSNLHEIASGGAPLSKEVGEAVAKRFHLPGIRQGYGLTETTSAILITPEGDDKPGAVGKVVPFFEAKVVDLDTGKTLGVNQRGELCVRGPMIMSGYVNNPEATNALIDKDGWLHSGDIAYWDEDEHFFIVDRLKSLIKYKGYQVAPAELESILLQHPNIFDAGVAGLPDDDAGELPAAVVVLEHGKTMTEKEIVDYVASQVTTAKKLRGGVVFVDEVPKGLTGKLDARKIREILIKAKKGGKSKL
# Sequence of Streptavidin (Streptomyces avidinii) (P22629 whole entry, looked up): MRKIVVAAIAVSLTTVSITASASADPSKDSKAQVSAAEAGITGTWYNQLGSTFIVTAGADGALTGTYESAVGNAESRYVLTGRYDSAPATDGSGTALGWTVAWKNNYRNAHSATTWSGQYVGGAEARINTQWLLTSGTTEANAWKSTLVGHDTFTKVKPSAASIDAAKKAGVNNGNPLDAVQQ
# Sequence of Follistatin (Homo sapiens) (P19883 whole entry, looked up): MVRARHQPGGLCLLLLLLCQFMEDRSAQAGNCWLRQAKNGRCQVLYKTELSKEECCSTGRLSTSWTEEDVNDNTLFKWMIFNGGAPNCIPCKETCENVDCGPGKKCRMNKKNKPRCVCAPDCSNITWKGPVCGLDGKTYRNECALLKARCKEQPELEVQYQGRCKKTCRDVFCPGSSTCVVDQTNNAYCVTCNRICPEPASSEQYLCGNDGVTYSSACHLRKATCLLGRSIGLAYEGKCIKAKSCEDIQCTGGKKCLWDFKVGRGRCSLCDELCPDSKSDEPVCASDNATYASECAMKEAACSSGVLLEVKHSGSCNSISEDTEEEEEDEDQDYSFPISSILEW
SMILES,composite z-score [1],composite z-score [2],composite z-score [3],composite z-score [4],composite z-score [5],composite z-score [6],z-score [7],composite z-score (Lefty1),composite z-score [8],z-score [9],composite z-score [10],z-score [11],z-score [12],z-score [13],z-score [14],composite z-score [15],composite z-score [16],composite z-score (Torsin-1A (Homo sapiens) [17]),composite z-score (Torsin-1A (Homo sapiens) [18]),composite z-score [19]
C=CCC(OC(C)=O)[C@@H]1[C@@H](N(Cc2cccc3ccccc23)C(=O)c2ccc(C)cc2)c2cc(OCCCO)ccc2N1C(=O)c1ccc2ccccc2n1 (stereo not given in full),-0.24,0.098,0.348,0.682,0.584,0.0013,0.644,0.644,0.391,-1.05 (inactive),0.0305,-0.846 (inactive),-0.106 (inactive),0.642 (inactive),0.154 (inactive),0.2,0.0664,-0.0107,0.121,0.709
CCC(CC)C(O)C1C=CC2C(=O)N(C)C(=O)C2N1N1CCCCC1 (stereo not given),2.05,1.23,-0.0333,0.967,1.33,0.406,0.309,0.831,1.12,-0.203 (inactive),0.323,0.374 (inactive),-0.328 (inactive),0.0501 (inactive),1.06 (inactive),1.51,0.3,0.504,0.844,0.959
COC(=O)[C@@]1(Cc2ccc(F)cc2)[C@H]2c3cc(C(=O)N(C)C)n(CCn4cc([N+](=O)[O-])nc4C)c3C[C@H]2CN1C(=O)c1ccccc1,1.07,1.11,1.45,0.835,-0.394,-0.776,0.608,-1.07,0.288,0.984 (inactive),0.453,0.278 (inactive),-0.0864 (inactive),-0.761 (inactive),0.17 (inactive),0.0438,0.234,-0.0611,0.373,-0.755
CCCC[C@H]1OB(O)C[C@H]2C1=C(C)C[C@H]1C(=O)C=CC(=O)[C@H]12,0.306,0.615,-0.244,0.483,0.828,0.642,-0.353,1.16,-0.0126,-2.94 (inactive),-0.0289,-1.52 (inactive),0.244 (inactive),19.6 (active),14.8 (active),0.146,-0.0292,0.935,0.527,1.71
CN(C)CCCNC(=O)[C@@]1(Cc2ccccc2I)c2ccccc2C(=O)N(Cc2ccccc2)[C@H]1c1ccc(CO)cc1,1.88,1.26,0.658,0.512,1.28,1.58,0.893,0.239,-0.0325,0.936 (inactive),0.652,-5.58 (inactive),0.113 (inactive),0.351 (inactive),2.56 (inactive),-0.203,-0.471,0.0857,0.325,1.41
COC(=O)[C@@]1(Cc2ccc(F)cc2)[C@H]2c3cc(C(=O)N4CCCC4)n(CCO)c3C[C@H]2CN1C(=O)c1ccccc1,0.896,1.05,1.51,-2.15,-0.212,-0.862,1.44,-0.0322,0.0962,1.74 (inactive),0.181,-0.225 (inactive),0.452 (inactive),0.201 (inactive),-0.773 (inactive),0.0865,-0.0719,-0.113,0.0413,-1.69
Cc1ccc(S[C@]2(C(=O)NC3CC3)CC(=O)N(Cc3cc(C(F)(F)F)cc(C(F)(F)F)c3)[C@@H]2c2ccc(CO)cc2I)cc1,2.99,1.03,0.941,0.103,1.09,0.483,-0.271,-0.337,0.0196,0.717 (inactive),0.272,-0.636 (inactive),0.141 (inactive),-0.0243 (inactive),1.16 (inactive),0.389,0.532,-0.597,0.409,1.14
CC(C)N1CC=CC23O[C@@H]4C=CCCOC(=O)C4[C@H]2C(=O)N(CCCCCO)[C@@H]3C1=O (stereo not given in full),3,-0.349,-0.133,0.834,-1.21,-0.886,1.34,-0.376,0.717,0.0137 (inactive),-0.135,0.317 (inactive),-1.18 (inactive),0.199 (inactive),-0.695 (inactive),1.88,-0.224,-1.35,-1.12,0.0551
CN(C)CCCCNC(=O)[C@H]1C[C@H]2C(=O)NCC(=O)N2[C@H]1c1cccc(OCCO)c1,0.465,-0.74,-0.539,-1.59,0.991,0.817,0.411,0.748,0.169,1.59 (inactive),0.133,0.344 (inactive),-0.254 (inactive),-0.398 (inactive),0.586 (inactive),-1.04,-0.202,0.0774,-0.0032,2.19
